Bioassay records (PubChem BioAssay)
An excerpt weighted towards active compounds, which were near 1.7% of everything screened.
Hck-Nef inh: inhibitors of human Hck kinase activated by Nef | P08631 | Recombinant Hck-YEEI plus Nef, Z-Lyte FRET kinase assay | actives 0.68% (n = 220,000) | inhibition, % at 20 µM;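 active = Hck-Nef kinase inhibition above about 50%, limit read from the data; inactive = inhibition below that limit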
LYPLA1 inh: LYPLA1 (human) inhibition in PME1 counter-screen | AID 2174 | actives 0.16% (n = 320,000) | inhibition, % at 5.9 µM | O75608 | recombinant LYPLA1, FP-Rh probe fluorescence polarization;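 active = inhibition above the mean of all tested compounds plus 3 SD, set per campaign, cut at about 14% in these data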;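 also: inhibitors block serine hydrolase probe labeling of LYPLA1 so polarization falls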
Rin1-Abl PPI inh: inhibitors of human Rin1-Abl protein interaction. P00519+Q13671. TR-FRET Rin1/Abl binding, biochemical. AID 588664. actives 0.4% (n = 360,000). inhibition, % at 7.35 µM; in the data active = inhibition above about 5%, passing the limit was not always enough
LYPLA2 counter: counter-screen for PME1 inhibitors: inhibitors of human LYPLA2; O95372; recombinant LYPLA2, FP-Rh probe fluorescence polarization; inhibition, % at 5.9 µM; actives 0.38% (n = 320,000);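 active = inhibition above the screen-wide mean plus 3 SD, limit set per campaign, cut at about 26% in these data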
PREPL inh: inhibits the human prolyl oligopeptidase-like enzyme; Q4J6C6; recombinant PREPL, fluorescence polarization activity-based probe; inhibition, % at 5.96 µM; actives 0.68% (n = 320,000); AID 2751; in the data active = inhibition above about 43%
p97 inhibitor: inhibitors of human p97 ATPase; P55072; recombinant p97 ATPase, Kinase-Glo ATP luminescence, 3 h; inhibition, % at 8 µM; actives 0.42% (n = 220,000); in the data active = inhibition above about 15%
p97 inh conf: human p97 ATPase inhibition, confirmation | shares compounds with p97 inhibitor | recombinant p97 ATPase, Kinase-Glo ATP luminescence | inhibition, % at 8 µM | actives 44% (n = 760);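 active = percent inhibition of p97 ATPase above a set limit, the primary screen's mean plus 3 SD, cut at about 15% in these data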
Numbers stand for hits.

What do the screens show for `COc1ccc(Cc2c(N)nc(N)nc2N)cc1`?
Hck-Nef inh: inactive; LYPLA1 inh: inactive; Rin1-Abl PPI inh: inactive; LYPLA2 counter: inactive; PREPL inh: inactive; p97 inhibitor: inactive

Results for CCOC(=O)c1c(-c2ccccc2)csc1N1C(=O)Nc2ccccc2N1O ?
Hck-Nef inh: inactive; LYPLA1 inh: inactive; Rin1-Abl PPI inh: inactive; LYPLA2 counter: inactive; PREPL inh: inactive; p97 inhibitor: 18; p97 inh conf: 21

Results for CC(C)(C)C(=O)Nc1sc(-c2ccccc2)cc1C(=O)O ?
Hck-Nef inh: inactive; LYPLA1 inh: inactive; Rin1-Abl PPI inh: inactive; LYPLA2 counter: inactive; PREPL inh: inactive; p97 inhibitor: 18; p97 inh conf: inactive

Results for OC/C(Br)=C(\Br)CO ?
LYPLA1 inh: inactive; Rin1-Abl PPI inh: inactive; LYPLA2 counter: inactive; PREPL inh: inactive

Results for CCCCn1nnnc1SCC(=O)NC1CCCCC1 ?
LYPLA1 inh: inactive; Rin1-Abl PPI inh: inactive; LYPLA2 counter: inactive; PREPL inh: inactive

Results for COc1ccc(CNC(=O)C[C@H]2C[C@H](C(=O)N3CCCCC3)[C@@]3(C)c4[nH]c5ccc(Cl)cc5c4CCN3C2=O)cc1OC ?
Rin1-Abl PPI inh: inactive

Results for C(=N\N1CCN(Cc2ccccc2)CC1)/c1ccc(-c2ccccc2)cc1 ?
Hck-Nef inh: inactive; LYPLA1 inh: inactive; Rin1-Abl PPI inh: inactive; LYPLA2 counter: inactive; PREPL inh: inactive; p97 inhibitor: inactive

How did CC1CC(C)(C)NC(=S)N1CCC(=O)N1CCN(c2ccccc2)CC1 (stereo not given) do in these assays?
Hck-Nef inh: inactive; LYPLA1 inh: inactive; Rin1-Abl PPI inh: inactive; LYPLA2 counter: inactive; PREPL inh: inactive; p97 inhibitor: 15; p97 inh conf: inactive

Results for COc1cc(/C=N/NC(=O)c2cc(-c3c(C)nn(-c4ccccc4)c3C)n[nH]2)ccc1O ?
Hck-Nef inh: inactive; LYPLA1 inh: inactive; Rin1-Abl PPI inh: inactive; LYPLA2 counter: inactive; PREPL inh: inactive; p97 inhibitor: inactive

Results for Oc1[nH]c(=S)sc1/C=C1\C(c2ccccc2)=Nc2ccccc21 ?
Hck-Nef inh: inactive; LYPLA1 inh: inactive; Rin1-Abl PPI inh: inactive; LYPLA2 counter: inactive; PREPL inh: inactive; p97 inhibitor: 23; p97 inh conf: 53

How did Cc1ccc(NC(=O)c2ccc(OCc3c(C)noc3C)cc2)nc1 do in these assays?
LYPLA1 inh: inactive; Rin1-Abl PPI inh: inactive; LYPLA2 counter: inactive; PREPL inh: inactive

What do the screens show for `COc1ccc(-c2nc(-c3cccs3)c(-c3cccs3)[nH]2)cc1O`?
Hck-Nef inh: inactive; LYPLA1 inh: inactive; Rin1-Abl PPI inh: inactive; LYPLA2 counter: inactive; PREPL inh: inactive; p97 inhibitor: 15; p97 inh conf: 26

How did COc1ccc(COC(=O)C2=C(C)NC(=O)NC2c2cc(OC)ccc2OC)cc1 (stereo not given) do in these assays?
LYPLA1 inh: inactive; Rin1-Abl PPI inh: inactive; LYPLA2 counter: inactive; PREPL inh: inactive

How did Cc1ccc(-c2nnn3c2nc(Cl)c2ccccc23)cc1 do in these assays?
Hck-Nef inh: inactive; Rin1-Abl PPI inh: inactive; p97 inhibitor: 17; p97 inh conf: inactive

Results for CC1CCCCC1NC(=O)CN1C(=O)NC(C)(c2cc(F)ccc2F)C1=O (stereo not given) ?
LYPLA1 inh: inactive; Rin1-Abl PPI inh: inactive; LYPLA2 counter: inactive; PREPL inh: inactive

How did CSCCC(NS(=O)(=O)c1ccc(Cl)cc1)C(=O)OCC(=O)NC12CC3CC(CC(C3)C1)C2 (stereo not given) do in these assays?
Hck-Nef inh: inactive; LYPLA1 inh: inactive; Rin1-Abl PPI inh: inactive; LYPLA2 counter: inactive; PREPL inh: inactive; p97 inhibitor: 22; p97 inh conf: inactive

How did C=CCNC(=S)Nc1ccc2nsnc2c1 do in these assays?
Hck-Nef inh: inactive; LYPLA1 inh: inactive; Rin1-Abl PPI inh: inactive; LYPLA2 counter: inactive; PREPL inh: inactive; p97 inhibitor: 29; p97 inh conf: inactive

Results for O=c1oc2ccccc2c2oc3cc(O)c(O)cc3c12 ?
Hck-Nef inh: inactive; LYPLA1 inh: inactive; Rin1-Abl PPI inh: inactive; LYPLA2 counter: inactive; PREPL inh: inactive; p97 inhibitor: 19; p97 inh conf: 22

What do the screens show for `CC(=O)c1cccc(-c2ccnc3c2CC(C(=O)NCc2ccccc2)O3)c1` (stereo not given)?
Rin1-Abl PPI inh: inactive

What do the screens show for `CCOC(=O)CC(C#N)c1c[nH]c2ccccc12` (stereo not given)?
Hck-Nef inh: inactive; LYPLA1 inh: inactive; Rin1-Abl PPI inh: inactive; LYPLA2 counter: inactive; PREPL inh: inactive; p97 inhibitor: 16; p97 inh conf: inactive

Results for CCc1cccc(NC(=O)C2CCCN(S(=O)(=O)c3c(C)[nH]c(=O)[nH]c3=O)C2)c1 (stereo not given) ?
Hck-Nef inh: inactive; LYPLA1 inh: inactive; Rin1-Abl PPI inh: inactive; LYPLA2 counter: inactive; PREPL inh: inactive; p97 inhibitor: 23; p97 inh conf: inactive

How did Cc1cccc(NC(=O)C2C(c3ccccc3)C2(Cl)Cl)c1 (stereo not given) do in these assays?
Hck-Nef inh: inactive; LYPLA1 inh: inactive; Rin1-Abl PPI inh: inactive; LYPLA2 counter: inactive; PREPL inh: inactive; p97 inhibitor: 19; p97 inh conf: 37

How did CC(=O)N(/N=C1\Sc2ccccc2C1=O)c1ccccc1C do in these assays?
Hck-Nef inh: inactive; LYPLA1 inh: inactive; Rin1-Abl PPI inh: inactive; LYPLA2 counter: inactive; PREPL inh: inactive; p97 inhibitor: 18; p97 inh conf: 25

Results for COc1cc(C2C3=C(COC3=O)Oc3cc4c(cc32)OCO4)cc(OC)c1OC(C)=O (stereo not given) ?
Rin1-Abl PPI inh: inactive

How did CC(C)[C@@H](CO)N(C)S(=O)(=O)c1ccccc1Br do in these assays?
Rin1-Abl PPI inh: inactive

Results for CCOc1ccc(C(=O)NCC(=O)Nc2ncccc2C)cc1OCC ?
LYPLA1 inh: inactive; Rin1-Abl PPI inh: inactive; LYPLA2 counter: inactive; PREPL inh: inactive

Results for O=C(CCN1CCN(c2ccccc2F)CC1)Nc1cccc(F)c1 ?
LYPLA1 inh: inactive; Rin1-Abl PPI inh: inactive; LYPLA2 counter: inactive; PREPL inh: inactive

What do the screens show for `COc1ccc2[nH]cc(C(=O)CCl)c2c1`?
Hck-Nef inh: inactive; LYPLA1 inh: inactive; Rin1-Abl PPI inh: inactive; LYPLA2 counter: inactive; PREPL inh: inactive; p97 inhibitor: 42; p97 inh conf: 46

How did COc1cccc(Nc2ccccc2C(=O)O)c1 do in these assays?
Hck-Nef inh: inactive; LYPLA1 inh: inactive; Rin1-Abl PPI inh: inactive; LYPLA2 counter: inactive; PREPL inh: inactive; p97 inhibitor: 16; p97 inh conf: inactive

How did COc1cc(-c2oc3cc(O)cc(O)c3c(=O)c2O[C@@H]2O[C@H](COC3O[C@@H](C)[C@H](O)[C@@H](O)[C@H]3O)[C@@H](O)[C@H](O)[C@H]2O)ccc1O (stereo not given in full) do in these assays?
Rin1-Abl PPI inh: inactive; PREPL inh: inactive

Results for O=C(CCn1c(=S)oc2ccccc21)NC1CCCCCC1 ?
Hck-Nef inh: inactive; LYPLA1 inh: inactive; Rin1-Abl PPI inh: inactive; LYPLA2 counter: inactive; PREPL inh: inactive; p97 inhibitor: 16; p97 inh conf: inactive
